# Source: PubChem BioAssay (NCI)
# “And” between values parts separate entries of the source, which are not always exact repeats. Equal values may be shown once. About 83,000 compounds went through this panel and 20% of them were active in at least one assay; those are over-represented in the sample as a whole.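 A percent growth of 40 corresponds to 60% growth inhibition; 0 means no net growth; -100 means all cells died. Active threshold: below 10.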 The source made the active and inactive calls.
# Legend:
# Assay in all cases: NCI-60 one-dose screen, 48 h (100 = growth as untreated, 0 = no growth, -100 = all killed)
# HCT-15 colon = system: HCT-15 colon
# HT29 colon = system: HT29 colon
# SNB-75 CNS = system: SNB-75 CNS
# SNB-19 CNS = system: SNB-19 CNS
# U251 CNS = system: U251 CNS
# PC-3 prostate = system: PC-3 prostate
# SK-MEL-5 melanoma = system: SK-MEL-5 melanoma
# LOX IMVI melanoma = system: LOX IMVI melanoma
# SK-MEL-28 melanoma = system: SK-MEL-28 melanoma
# UACC-62 melanoma = details: 10 µM
smiles,measurement,setting,value
Nc1c2ccccc2nc2ccccc12,growth,HCT-15 colon; 10 µM,5.79% (active) and 15.8% (inactive) and 26.5% (inactive)
same,growth,HT29 colon; 10 µM,-21.6% (active) and 20.8% (inactive) and 19.9% (inactive)
same,growth,SNB-75 CNS; 10 µM,33.1% (inactive) and 51.8% (inactive) and 89.3% (inactive)
same,growth,SNB-19 CNS; 10 µM,22.5% (inactive) and 39.8% (inactive)
same,growth,U251 CNS; 10 µM unless noted,6.74% (active) and 26.5% (inactive) and 34.7% (inactive)
same,growth,PC-3 prostate; 10 µM,23.7% (inactive) and 9.05% (active) and 41.1% (inactive)
same,growth,SK-MEL-5 melanoma; 10 µM unless noted,5.28% (active) and 19.7% (inactive) and 39.5% (inactive)
same,growth,LOX IMVI melanoma; 10 µM unless noted,-53.7% (active) and 14.9% (inactive) and 12.4% (inactive)
same,growth,SK-MEL-28 melanoma; 10 µM,18% (inactive) and 28.2% (inactive) and 82.1% (inactive)
NNc1ccc2ccccc2c1,growth,HCT-15 colon; 10 µM,91.2% (inactive) and 97% (inactive)
same,growth,HT29 colon; 10 µM,99.8% (inactive) and 104% (inactive)
same,growth,SNB-75 CNS; 10 µM,79.1% (inactive) and 75.7% (inactive)
same,growth,SNB-19 CNS; 10 µM,99% (inactive) and 102% (inactive)
same,growth,U251 CNS; 10 µM unless noted,103% (inactive) and 101% (inactive)
same,growth,PC-3 prostate; 10 µM,73% (inactive) and 82% (inactive)
same,growth,SK-MEL-5 melanoma; 10 µM unless noted,89.3% (inactive) and 87.6% (inactive)
same,growth,LOX IMVI melanoma; 10 µM unless noted,75.5% (inactive) and 91.7% (inactive)
same,growth,SK-MEL-28 melanoma; 10 µM,111% (inactive) and 114% (inactive)
COc1c(O)cc2oc3cc(O)c(CC=C(C)C)c(O)c3c(=O)c2c1CC=C(C)C,growth,HCT-15 colon; 10 µM,24.1% (inactive)
same,growth,HT29 colon; 10 µM,27.6% (inactive)
same,growth,SNB-75 CNS; 10 µM,82.7% (inactive)
same,growth,SNB-19 CNS; 10 µM,96.4% (inactive)
same,growth,U251 CNS; 10 µM unless noted,47.9% (inactive)
same,growth,PC-3 prostate; 10 µM,41.1% (inactive)
same,growth,SK-MEL-5 melanoma; 10 µM unless noted,90% (inactive)
same,growth,LOX IMVI melanoma; 10 µM unless noted,0.237% (active)
same,growth,SK-MEL-28 melanoma; 10 µM,87.8% (inactive)
O=C(C(=Cc1ccccc1)C(=O)c1ccccc1)c1ccccc1,growth,HCT-15 colon; 10 µM,28.1% (inactive) and 88.8% (inactive)
same,growth,HT29 colon; 10 µM,47.1% (inactive) and 91.2% (inactive)
same,growth,SNB-75 CNS; 10 µM,69.7% (inactive) and 81.4% (inactive)
same,growth,SNB-19 CNS; 10 µM,46.9% (inactive) and 92.4% (inactive)
same,growth,U251 CNS; 10 µM unless noted,86.2% (inactive)
same,growth,PC-3 prostate; 10 µM,48.3% (inactive) and 77.7% (inactive)
same,growth,SK-MEL-5 melanoma; 10 µM unless noted,66.6% (inactive) and 94.4% (inactive)
same,growth,UACC-62 melanoma,48.8% (inactive) and 66.7% (inactive)
same,growth,LOX IMVI melanoma; 10 µM unless noted,-56.4% (active) and 77.5% (inactive)
same,growth,SK-MEL-28 melanoma; 10 µM,60.4% (inactive) and 105% (inactive)
COC1OCC(O)C(O)C1O (configuration not stated),growth,HCT-15 colon; 10 µM,98.5% (inactive)
same,growth,HT29 colon; 10 µM,104% (inactive)
same,growth,SNB-75 CNS; 10 µM,80.8% (inactive)
same,growth,SNB-19 CNS; 10 µM,113% (inactive)
same,growth,U251 CNS; 10 µM unless noted,94.5% (inactive)
same,growth,PC-3 prostate; 10 µM,92.4% (inactive)
same,growth,SK-MEL-5 melanoma; 10 µM unless noted,101% (inactive)
same,growth,UACC-62 melanoma,105% (inactive)
same,growth,LOX IMVI melanoma; 10 µM unless noted,95.3% (inactive)
same,growth,SK-MEL-28 melanoma; 10 µM,106% (inactive)
COc1cccc2c1C(=O)c1c(O)c3c(c(O)c1C2=O)C[C@@](O)(C(=O)CO)C[C@@H]3OC1CC(N)C(O)C(C)O1 (some centres not stated),growth,HCT-15 colon; 0.0025 µM,99.2% (inactive)
same,growth,HCT-15 colon; 1 µM,81.9% (inactive)
same,growth,HCT-15 colon; 2.5 µM,70.2% (inactive)
same,growth,HCT-15 colon; 10 µM,15.2% (inactive)
same,growth,HT29 colon; 0.0025 µM,93.2% (inactive)
same,growth,HT29 colon; 1 µM,40.7% (inactive)
same,growth,HT29 colon; 2.5 µM,55% (inactive)
same,growth,HT29 colon; 10 µM,4.69% (active)
same,growth,SNB-75 CNS; 0.0025 µM,98% (inactive)
same,growth,SNB-75 CNS; 1 µM,33% (inactive)
same,growth,SNB-75 CNS; 2.5 µM,7.99% (active)
same,growth,SNB-75 CNS; 10 µM,-61.7% (active)
same,growth,SNB-19 CNS; 0.0025 µM,92.5% (inactive)
same,growth,SNB-19 CNS; 1 µM,21.1% (inactive)
same,growth,SNB-19 CNS; 2.5 µM,35.6% (inactive)
same,growth,SNB-19 CNS; 10 µM,-0.904% (active)
same,growth,U251 CNS; 0.0025 µM,83.6% (inactive)
same,growth,U251 CNS; 2.5 µM,16.4% (inactive)
same,growth,U251 CNS; 10 µM,9.22% (active)
same,growth,PC-3 prostate; 0.0025 µM,100% (inactive)
same,growth,PC-3 prostate; 1 µM,54.7% (inactive)
same,growth,PC-3 prostate; 10 µM,1.27% (active)
same,growth,SK-MEL-5 melanoma; 0.0025 µM,93.2% (inactive)
same,growth,SK-MEL-5 melanoma; 10 µM,-85.1% (active)
same,growth,LOX IMVI melanoma; 0.0025 µM,81.7% (inactive)
same,growth,LOX IMVI melanoma; 1 µM,8.33% (active)
same,growth,LOX IMVI melanoma; 10 µM,5.68% (active)
same,growth,SK-MEL-28 melanoma; 0.0025 µM,93.7% (inactive)
same,growth,SK-MEL-28 melanoma; 1 µM,65.7% (inactive)
same,growth,SK-MEL-28 melanoma; 2.5 µM,70.7% (inactive)
same,growth,SK-MEL-28 melanoma; 10 µM,-17% (active)
Clc1ccc(/C=C/c2ccccn2)c(Cl)c1,growth,HCT-15 colon; 10 µM,68.2% (inactive)
same,growth,HT29 colon; 10 µM,83.3% (inactive)
same,growth,SNB-75 CNS; 10 µM,61.2% (inactive)
same,growth,SNB-19 CNS; 10 µM,92.7% (inactive)
same,growth,U251 CNS; 10 µM unless noted,79.1% (inactive)
same,growth,PC-3 prostate; 10 µM,85.9% (inactive)
same,growth,SK-MEL-5 melanoma; 10 µM unless noted,81.6% (inactive)
same,growth,UACC-62 melanoma,80.6% (inactive)
same,growth,LOX IMVI melanoma; 10 µM unless noted,91.3% (inactive)
same,growth,SK-MEL-28 melanoma; 10 µM,120% (inactive)
COc1cccc2c1C(=O)c1c(O)c3c(c(O)c1C2=O)C[C@@](O)(C(C)=O)C[C@@H]3OC1CC(N)C(O)C(C)O1 (some centres not stated),growth,HCT-15 colon; 10 µM,3.22% (active)
same,growth,HT29 colon; 10 µM,1.89% (active)
same,growth,SNB-75 CNS; 10 µM,-82.7% (active)
same,growth,SNB-19 CNS; 10 µM,-9.95% (active)
same,growth,U251 CNS; 10 µM unless noted,3.16% (active)
same,growth,PC-3 prostate; 10 µM,-25.8% (active)
same,growth,SK-MEL-5 melanoma; 10 µM unless noted,-90.5% (active)
same,growth,LOX IMVI melanoma; 10 µM unless noted,1.63% (active)
same,growth,SK-MEL-28 melanoma; 10 µM,-51% (active)
NC(=O)SCC(=O)NNc1ccccc1,growth,HCT-15 colon; 10 µM,89.2% (inactive)
same,growth,HT29 colon; 10 µM,103% (inactive)
same,growth,SNB-75 CNS; 10 µM,92.5% (inactive)
same,growth,SNB-19 CNS; 10 µM,108% (inactive)
same,growth,U251 CNS; 10 µM unless noted,87.8% (inactive)
same,growth,PC-3 prostate; 10 µM,85.7% (inactive)
same,growth,SK-MEL-5 melanoma; 10 µM unless noted,103% (inactive)
same,growth,UACC-62 melanoma,70.9% (inactive)
same,growth,LOX IMVI melanoma; 10 µM unless noted,67.1% (inactive)
same,growth,SK-MEL-28 melanoma; 10 µM,106% (inactive)
